Test results: PubChem BioAssay (NCATS)
Records with an inconclusive call do not appear. Calls of active or inactive are those of the source. Unless noted, no rule for the calls is given here.

How the values were obtained:
[1] = qHTS profiling of the MIPE4 collection as inhibitors of Plasmodium falciparum (3D7) proliferation (AID 743344);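 also: scaled between DMSO vehicle wells and 0.29 µM artemisinin as full inhibition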; conditions: P. falciparum 3D7 in erythrocytes, SYBR Green DNA fluorescence, 72 h; at 28.5 µM unless noted
Outline: (§1)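 Parasite DNA was quantified by SYBR Green I fluorescence (ex 485, em 535 nm) after overnight lysis in saponin/Triton buffer at room temperature. Cultures at 0.3% parasitemia and 2.5% hematocrit were first exposed to compound for 72 h at 37 C; signals were normalised to artemisinin (0.29 uM) and vehicle wells.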

[2] = qHTS profiling of the MIPE4 collection as inhibitors of Plasmodium falciparum (DD2) proliferation (AID 743345); conditions: P. falciparum Dd2 in erythrocytes, SYBR Green DNA, 72 h; at 28.5 µM unless noted
Outline: as §1

[3] = qHTS profiling of the MIPE4 collection as inhibitors of Plasmodium falciparum (DD2) proliferation (Rep 2) (AID 743346); conditions: P. falciparum Dd2 in erythrocytes, SYBR Green DNA, 72 h; at 28.5 µM unless noted
Outline: as §1

[4] = qHTS profiling of the MIPE4 collection as inhibitors of Plasmodium falciparum (HB3) proliferation (AID 743347);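 also: plate controls were DMSO vehicle wells for no effect and artemisinin wells for full effect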; conditions: P. falciparum HB3 in erythrocytes, SYBR Green DNA, 72 h; at 28.5 µM unless noted
Outline: as §1

[5] = High-throughput drug toxicity screening in the BPDCN cell line Gen2.2 (AID 1224824); conditions: Gen2.2 BPDCN cells; at 45.8 µM (top of the series) unless noted;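 also: cells exposed to compounds for 48 h before reading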
Outline: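 Seed 500 exponentially growing Gen2.2 cells/well; add compounds by pin tool; incubate 48 h, 37 °C, 5% CO2; add CellTiter-Glo, 15 min RT; read luminescence. % activity vs DMSO (100%) and bortezomib (0%).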

[6] = High-throughput drug toxicity screening in the BPDCN cell line Cal-1 (AID 1224825); conditions: Cal-1 BPDCN cell viability, qHTS; at 45.8 µM (top of the series) unless noted
Outline: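 Viability of the BPDCN line Cal-1 is measured as ATP-based luminescence (CellTiter-Glo) following 48 h incubation with compounds. Percent activity uses DMSO-treated wells as 100% and 9.2 uM bortezomib as 0%.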

[7] = qHTS assay for measurement of the activity of small molecule inhibitors on Zika virus induced Caspase-3 activity in human iPSC derived neural progenitor cells (hNPCs) (AID 1224857; active = well fitted curve in the direction sought with a large enough effect; an effect the other way counts as inactive or inconclusive; also: % of control where 0% means no effect; nearly all actives have a fitted effect of over 65% in size)
Outline: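 Percent inhibition of virus-induced caspase-3/7 luminescence (Caspase-Glo), scaled between uninfected cells and Zika-infected cells. hNPCs received compound 1 hr before ZIKV at 2 FFU/cell, with 6 hours infection at 37 C.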

[8] = qHTS assay for measurement of the activity of small molecule inhibitors on Zika virus induced Caspase-3 activity in human astrocytoma cells (AID 1224859; active = well fitted curve in the direction sought with a large enough effect; an effect the other way counts as inactive or inconclusive;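 also: plate controls were ZIKV-infected untreated cells for no effect and uninfected cells for full effect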)
Outline: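 Luminescent caspase-3/7 read-out (30 min reagent, room temperature) in human SNB-19 cells infected 6 h with ZIKV (2 FFU/cell) after 1 h compound pre-incubation; Data were normalised to uninfected and infected wells.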

[9] = qHTS Screen of the MIPE 4.0 Collection Against Ewings Sarcoma (RDES) (AID 1259252; active = well fitted curve in the direction sought with a large enough effect; an effect the other way counts as inactive or inconclusive; also: nearly all actives have a fitted effect of over 35% in size; also: potency is read from the fitted curve at half-maximal effect)
Outline: (§2)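 Measured: ATP luminescence (CellTiter-Glo) 10 min after reagent addition, following 48 h drug treatment. Relative luciferase units converted to percent activity, with no-cell wells as full and DMSO wells as zero inhibition.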

[10] = qHTS Screen of the MIPE 4.0 Collection Against Ewings Sarcoma (EW8) (AID 1259255; active = well fitted curve in the direction sought with a large enough effect; an effect the other way counts as inactive or inconclusive; also: nearly all actives have a fitted effect of over 35% in size; also: potency is read from the fitted curve at half-maximal effect;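 as to viability: 100% = DMSO-treated cells and 0% = medium-only wells without cells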)
Outline: as §2

[11] = qHTS Screen of the MIPE 4.0 Collection Against Ewings Sarcoma (TC32) (AID 1259256; active = well fitted curve in the direction sought with a large enough effect; an effect the other way counts as inactive or inconclusive; also: nearly all actives have a fitted effect of over 45% in size; also: potency is read from the fitted curve at half-maximal effect)
Outline: as §2

[12] = Identifying Small Molecule Inhibitors of Pancreatic Cancer Stem Cells (SN12C, Adherent) (AID 1259358; active = well fitted curve in the direction sought with a large enough effect; an effect the other way counts as inactive or inconclusive;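 also: cell survival measured after 48 h of compound exposure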; also: potency is read from the fitted curve at half-maximal effect)
Outline: (§3)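 After a 4 h attachment period, compounds were pinned into wells and cultures held 48 h under standard incubator conditions. Viability was then measured as CellTiter-Glo luminescence following 10 min at room temperature.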

[13] = Identifying Small Molecule Inhibitors of Pancreatic Cancer Stem Cells (Panc1, Spheroid) (AID 1259359; active = well fitted curve in the direction sought with a large enough effect; an effect the other way counts as inactive or inconclusive;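 also: compound exposure lasted 48 h before reading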)
Outline: (§4)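 Adherent (2D) versus sphere (3D) formats; spheres generated 14 d in SCM beforehand. Compound transferred by pin tool after 4 h, 48 h incubation, CellTiter-Glo endpoint.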

[14] = Identifying Small Molecule Inhibitors of Pancreatic Cancer Stem Cells (SN12C, Spheroid) (AID 1259360; active = well fitted curve in the direction sought with a large enough effect; an effect the other way counts as inactive or inconclusive; also: potency is read from the fitted curve at half-maximal effect;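 as to viability (% of control): 100% = DMSO-treated cells and 0% = wells without cells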); conditions: Potency: SN12C spheroid viability
Outline: as §4

[15] = Identifying Small Molecule Inhibitors of Pancreatic Cancer Stem Cells (A278, Adherent) (AID 1259361; active = well fitted curve in the direction sought with a large enough effect; an effect the other way counts as inactive or inconclusive;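 also: viability read after 48 h compound exposure; nearly all actives have a fitted effect of over 35% in size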)
Outline: as §3

[16] = qHTS profiling for inhibitors of Plasmodium falciparum (HB3) proliferation (AID 743324; active = well fitted curve in the direction sought with a large enough effect; an effect the other way counts as inactive or inconclusive;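 also: 100% = DMSO vehicle wells and 0% = artemisinin-treated control wells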); conditions: Plasmodium falciparum HB3 blood-stage proliferation; at 28.7 µM (top of the series) unless noted
Outline: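 SYBR Green fluorescence (485 ex/535 em) of lysed cultures, incubated overnight at room temperature in the dark, quantifies parasite DNA. Infected erythrocytes at 0.3% parasitemia and 2.5% hematocrit were exposed 72 h; values normalized to DMSO and 0.29 uM artemisinin controls.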

Compound: C[C@H]1[C@H](O)O[C@@H]2O[C@@]3(C)CC[C@@H]4[C@H](C)CC[C@@H]1[C@@]24OO3
- parasite growth, % of DMSO control [1]: 18.9%
- parasite growth remaining, % of DMSO control (lower = more inhibition) [2]: 7.23%
- parasite growth, % of control (lower = inhibition) [3]: 13.8%
- growth, % of control [4]: 11.1%
- cell viability, % of control (lower = more cytotoxic) [5]: 15.8%
- viability (% of control) [6]: 7.2%
- Potency [7]: inactive
- Potency [8]: inactive
- Potency [9]: 3.32 µM (active)
- Potency [10]: 1.66 µM (active)

Compound: Cn1c(=O)c(Oc2ccc(F)cc2F)cc2cnc(NC3CCOCC3)nc21
- parasite growth, % of DMSO control [1]: 25.1%
- parasite growth remaining, % of DMSO control (lower = more inhibition) [2]: 86.4%
- parasite growth, % of control (lower = inhibition) [3]: 48.3%
- growth, % of control [4]: 35.7%
- cell viability, % of control (lower = more cytotoxic) [5]: 178%
- viability (% of control) [6]: 93.3%
- Potency [7]: inactive
- Potency [8]: inactive
- Potency [9]: inactive
- Potency [11]: inactive

Compound: O=C(Nc1ccccc1)Nc1ccc(-c2ccc(C(=O)[C@H]3CCC[C@H]3C(=O)O)cc2)cc1
- parasite growth, % of DMSO control [1]: 29%
- parasite growth remaining, % of DMSO control (lower = more inhibition) [2]: 78.7%
- parasite growth, % of control (lower = inhibition) [3]: 32%
- cell viability, % of control (lower = more cytotoxic) [5]: 28.8%
- viability (% of control) [6]: 107%
- Potency [7]: inactive
- Potency [8]: inactive
- Potency [9]: 14.8 µM (active)
- Potency [11]: 18.7 µM (active)

Compound: CCNC(=O)c1noc(-c2cc(C(C)C)c(O)cc2O)c1-c1ccc(CN2CCOCC2)cc1
- parasite growth, % of DMSO control [1]: 5.56%
- parasite growth remaining, % of DMSO control (lower = more inhibition) [2]: 7.71%
- parasite growth, % of control (lower = inhibition) [3]: 9.57%
- growth, % of control [4]: 4.24%
- cell viability, % of control (lower = more cytotoxic) [5]: 14.2%
- viability (% of control) [6]: 7.68%
- Potency [7]: inactive
- Potency [8]: inactive
- Potency [9]: 0.105 µM (active)
- Potency [11]: 0.059 µM (active)
- Potency [12]: 0.0105 µM (active)
- Potency [13]: inactive
- Potency [14]: 0.0074 µM (active)
- IC50 (viability decrease) [15]: 0.0037 µM (active)

Compound: Cc1nn(Cc2ccccc2Cl)c(C)c1CN(C)CC(O)COc1ccc(Cl)cc1 (stereo not given)
- remaining proliferation (% of control), lower = more inhibition [16]: 8.74%
- parasite growth, % of DMSO control [1]: 9.8%
- parasite growth remaining, % of DMSO control (lower = more inhibition) [2]: 18.8%
- parasite growth, % of control (lower = inhibition) [3]: 16.7%
- cell viability, % of control (lower = more cytotoxic) [5]: 18%
- viability (% of control) [6]: 53.4%
- Potency [7]: inactive
- Potency [8]: inactive
- Potency [9]: 23.5 µM (active)
- Potency [11]: 23.5 µM (active)
- Potency [12]: inactive
- Potency [14]: inactive

Compound: CO[C@@H]1C(N(C)C(=O)c2ccccc2)C[C@H]2O[C@]1(C)n1c3ccccc3c3c4c(c5c6ccccc6n2c5c31)C(=O)NC4=O (stereo not given in full)
- remaining proliferation (% of control), lower = more inhibition [16]: 120%
- parasite growth, % of DMSO control [1]: 17.5%
- parasite growth remaining, % of DMSO control (lower = more inhibition) [2]: 8.87%
- parasite growth, % of control (lower = inhibition) [3]: 122%
- cell viability, % of control (lower = more cytotoxic) [5]: 247%
- viability (% of control) [6]: 28.3%
- Potency [7]: inactive
- Potency [8]: inactive
- Potency [9]: 4.18 µM (active)
- Potency [11]: 3.32 µM (active)

Compound: CC1(C)OC2CC3C4CC(F)C5=CC(=O)C=CC5(C)C4C(O)CC3(C)[C@]2(C(=O)CO)O1 (stereo not given in full)
- parasite growth, % of DMSO control [1]: 52.8%
- parasite growth remaining, % of DMSO control (lower = more inhibition) [2]: 89.8%
- parasite growth, % of control (lower = inhibition) [3]: 7.06%
- growth, % of control [4]: 47.9%
- cell viability, % of control (lower = more cytotoxic) [5]: 77.5%
- viability (% of control) [6]: 52%
- Potency [7]: inactive
- Potency [8]: inactive
- Potency [9]: inactive
- Potency [10]: inactive

Compound: N#Cc1ccc(Oc2ccc3c(c2)COB3O)cc1
- parasite growth, % of DMSO control [1]: 35.7%
- parasite growth remaining, % of DMSO control (lower = more inhibition) [2]: 91.9%
- parasite growth, % of control (lower = inhibition) [3]: 38.3%
- growth, % of control [4]: 24.2%
- cell viability, % of control (lower = more cytotoxic) [5]: 210%
- viability (% of control) [6]: 98.9%
- Potency [7]: inactive
- Potency [8]: inactive
- Potency [9]: inactive
- Potency [11]: inactive

Compound: CNC(=O)[C@H](CC1=CN=C2C=CCC=C12)NC(=O)[C@@H](CC(=O)NO)CC(C)C
- parasite growth, % of DMSO control [1]: 22%
- parasite growth remaining, % of DMSO control (lower = more inhibition) [2]: 47.4%
- parasite growth, % of control (lower = inhibition) [3]: 26.7%
- growth, % of control [4]: 18.7%
- cell viability, % of control (lower = more cytotoxic) [5]: 31.3%
- viability (% of control) [6]: 8.09%
- Potency [7]: inactive
- Potency [8]: inactive
- Potency [9]: inactive
- Potency [11]: inactive
